# Bioassay records deposited in PubChem BioAssay by several laboratories.
# tim10-1 inh: growth inhibitors of tim10-1 mutant yeast, primary screen, luminescence, uHTS; inhibition, % at 20 µM; S. cerevisiae tim10-1 ts strain growth, BacTiter-Glo, 24 h; hit rate 2.2% among 330,000; AID 463190, 2010;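 active means inhibition of at least 40%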;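 further: mutant grown at 25 °C; 0% = DMSO wells with yeast and 100% = wells holding no yeast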
# NALP1 inh: NALP1 inflammasome inhibitors in reconstituted yeast, colorimetric, S. cerevisiae, triplicate retest. AID 2071, 2009. inhibition, % at 10 µM. S. cerevisiae NALP1/ASC/caspase-1 growth, X-gal OD620, 72 h. hit rate 0.61% among 280,000; in the data active means inhibition mostly above about 24%, no sharp cut-off; inactive means mostly below about 32%
# V-ATPase pHluor: regulators of yeast V-ATPase proton pumping, primary screen, pHLuorin cytosolic pH fluorescence | S. cerevisiae | response, % at 10 µM | hit rate 0.37% among 350,000 | AID 504577, 2011; in the data active means response mostly above about 7.3%, no sharp cut-off; inactive means mostly below about 5.4%; further: actives read high
# tim23-1 inh: growth inhibitors of tim23-1 mutant yeast, primary screen, luminescence, uHTS. inhibition, % at 20 µM. hit rate 1.3% among 330,000. S. cerevisiae tim23-1 growth, BacTiter-Glo luminescence, 24 h. AID 463212, 2010;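 active means growth inhibition of the mutant yeast at or above 50%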;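 further: temperature-sensitive mutant grown at 25 °C; plate controls were DMSO-treated mutant yeast for no effect and medium wells lacking yeast for full effect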
# TIM10 inh: growth inhibitors of isogenic TIM10 control yeast, primary screen, counter-screen for tim10-1 yeast inhibitor project, luminescence, uHTS; S. cerevisiae TIM10 strain growth, BacTiter-Glo luminescence, 24 h; inhibition, % at 10 µM; hit rate 1.4% among 330,000;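 active means inhibition of 40% or more at the single tested concentration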;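 further: wild-type TIM10 isogenic control strain grown at permissive 25 °C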
# NLRP3 yeast inh: NALP3 inflammasome inhibitors in reconstituted yeast, primary screen, luminescence, uHTS; AID 2825, 2010; hit rate 0.39% among 330,000; Yeast reconstituted NLRP3/ASC/caspase-1, beta-gal luminescence, 24 h; inhibition, % at 10 µM;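 active means inhibition of 50% or more; inactive means inhibition below 50%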;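 further: plate controls were induced DMSO wells for no effect and uninduced yeast grown without galactose for full effect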
# tim10-1 confirm: growth inhibitors of tim10-1 mutant yeast, confirmation, single concentration, luminescence, S. cerevisiae. shares compounds with tim10-1 inh. S. cerevisiae tim10-1 ts strain growth, BacTiter-Glo, 24 h. inhibition, % at 20 µM. hit rate 56% among 7,400;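 active means inhibition of yeast growth at or above a set limit in either of two repeat tests at 20 µM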;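 further: tim10-1 mutant grown at permissive 25 °C to find synthetic lethal compounds; 0% = DMSO yeast wells and 100% = medium wells without yeast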
# TIM10 conf: growth inhibitors of wild-type TIM10 yeast, confirmation, counter-screen for tim10-1 synthetic lethality project, single concentration, luminescence, S. cerevisiae; hit rate 63% among 4,600; S. cerevisiae tim10 strain growth, BacTiter-Glo luminescence, 24 h; AID 463215, 2010; shares compounds with TIM10 inh; inhibition, % at 10 µM;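 active means inhibition of yeast growth at or above a set limit in either of two replicates at 10 µM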;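 further: this counterscreen used the strain with wild-type TIM10; 0% = yeast with DMSO and 100% = medium wells lacking yeast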
# tim23-1 confirm: tim23-1 mutant yeast growth inhibitors, confirmation, luminescence, single concentration; inhibition, % at 20 µM; S. cerevisiae tim23-1 growth, BacTiter-Glo luminescence, 24 h; hit rate 83% among 4,400; AID 463218, 2010; shares compounds with tim23-1 inh;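 active means inhibition above about 39% in either of two replicate wells at 20 µM, limit read from the data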;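 further: temperature-sensitive tim23-1 mutant grown at 25 °C; 0% = DMSO wells with yeast and 100% = medium wells without yeast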
# Active calls of the source: *; / = no result shown. A selection: hits, their analogues and other compounds. The true share with any hit is near 4.2%.
SMILES,tim10-1 inh,NALP1 inh,V-ATPase pHluor,tim23-1 inh,TIM10 inh,NLRP3 yeast inh,tim10-1 confirm,TIM10 conf,tim23-1 confirm
CNC(=S)N/N=C/c1cn(Cc2c(F)cccc2Cl)c2ccccc12,47*,20,0,51*,57*,16,37*,-10,40*
Cc1ccc(/C(N)=N/OC(=O)C23CC4CC(CC(C4)C2)C3)cc1,58*,40,2,80*,85*,4,42*,86*,67*
CC(C)(C)C1CCC2(CC1)Nc1cccc3cccc(c13)N2,19,30,-2,-65,18,16,/,/,/
COc1ccc(Br)cc1/C=c1\sc2nc(-c3ccco3)nn2c1=O,54*,0,-6,53*,42*,4,44*,38*,55*
CCCCOc1ccc(-c2cc(C(=O)NNC(=S)NCC)c3ccccc3n2)cc1,72*,-4,-4,67*,47*,10,70*,46*,74*
Cc1cccc(N/C=C/c2onc(C)c2[N+](=O)[O-])c1,13,15,-1,1,5,16,/,/,/
COc1ccc(C(=O)/C=C/C(=O)N(CC(=O)NC2CCCCC2)CC2CCCO2)c(O)c1 (centres undefined),46*,-18,7,51*,49*,10,56*,52*,60*
Cc1ccc(SCCNS(=O)(=O)c2ccc3c(c2)OCCO3)cc1,52*,10,4,55*,51*,19,42*,-6,53*
O=C(NCCN1CCOCC1)c1ccc2c(c1)N(Cc1ccccc1)C(=O)CS2,4,-8,0,6,-6,9,/,/,/
CCOC(=O)/C(=C\c1ccc(Cl)cc1)c1nc2sc(C)c(C)c2c(=O)[nH]1,48*,44*,-2,72*,44*,28,49*,13,61*
COc1ccc(-c2ccccc2[C@H]2[C@@H]3C=CC[C@@H](C)[C@@H]3C(=O)N2Cc2ccccc2)cc1,24,/,-1,47,9,/,/,/,/
COc1ccc(CCC(=O)N/N=C(\C)c2ccc3c(c2)OCO3)cc1,14,-3,-1,9,3,5,/,/,/
CC(C)(C)C(=O)/C(=C/c1ccc(Cl)cc1)n1cncn1,51*,10,0,52*,37,25,35*,/,34
COc1ccc(CCNC(=O)c2cc(-c3ccccc3OC)on2)cc1OC,17,-12,2,19,-7,11,/,/,/
COc1cccc(C(c2c(C)[nH]n(-c3ccccc3)c2=O)c2c(C)[nH]n(-c3ccccc3)c2=O)c1OC,52*,6,2,63*,32,-27,33*,/,55*
COc1ccc(S(=O)(=O)NCCC(=O)N2CCCC2)cc1N(C)S(C)(=O)=O,15,20,-3,-3,-5,8,/,/,/
CC(C)C(=O)Nc1cccc(COc2ccc(CN(Cc3ccccc3)C(=O)OC(C)(C)C)cc2)c1,/,/,-4,/,/,/,/,/,/
CCN(CC)C(=O)C1=C(C)N(Cc2ccc(OC)cc2)C(=O)C(CC(=O)NCc2cccs2)C1 (centres undefined),/,/,1,/,/,/,/,/,/
CCSc1ccccc1C(=O)n1nnc2ccccc21,55*,/,2,59*,39,-23,49*,/,70*
N#Cc1ccc(CN2CCN(C(=O)CNC(=O)Cc3cccc4ccccc34)CC2)cc1,20,/,-1,25,2,22,/,/,/
COc1cccc(OCC(O)CN2CCN(c3ccc(F)cc3)CC2)c1 (centres undefined),14,0,12,-18,-18,20,/,/,/
O=C(Nc1ccccc1Cl)c1ccccc1Oc1ccc(C(F)(F)F)cc1[N+](=O)[O-],44*,1,5,56*,12,13,36*,/,51*
